The whole screen tested about 310,000 compounds, of which about 14,000 (4.5%) showed an effect of 50% or more. The effect is printed as a negative number. The full list was thinned out, with strong results kept by preference.
target: human ether-à-go-go-related gene (hERG) potassium channel (human, UniProt Q12809); assay: primary screen, population patch clamp on CHO cells stably expressing hERG; higher = less effect of the substance
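Also: peak tail current of the secondary pulse compared with the same well before compound.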

Sequence of human ether-à-go-go-related gene (hERG) potassium channel (Q12809 whole entry, looked up): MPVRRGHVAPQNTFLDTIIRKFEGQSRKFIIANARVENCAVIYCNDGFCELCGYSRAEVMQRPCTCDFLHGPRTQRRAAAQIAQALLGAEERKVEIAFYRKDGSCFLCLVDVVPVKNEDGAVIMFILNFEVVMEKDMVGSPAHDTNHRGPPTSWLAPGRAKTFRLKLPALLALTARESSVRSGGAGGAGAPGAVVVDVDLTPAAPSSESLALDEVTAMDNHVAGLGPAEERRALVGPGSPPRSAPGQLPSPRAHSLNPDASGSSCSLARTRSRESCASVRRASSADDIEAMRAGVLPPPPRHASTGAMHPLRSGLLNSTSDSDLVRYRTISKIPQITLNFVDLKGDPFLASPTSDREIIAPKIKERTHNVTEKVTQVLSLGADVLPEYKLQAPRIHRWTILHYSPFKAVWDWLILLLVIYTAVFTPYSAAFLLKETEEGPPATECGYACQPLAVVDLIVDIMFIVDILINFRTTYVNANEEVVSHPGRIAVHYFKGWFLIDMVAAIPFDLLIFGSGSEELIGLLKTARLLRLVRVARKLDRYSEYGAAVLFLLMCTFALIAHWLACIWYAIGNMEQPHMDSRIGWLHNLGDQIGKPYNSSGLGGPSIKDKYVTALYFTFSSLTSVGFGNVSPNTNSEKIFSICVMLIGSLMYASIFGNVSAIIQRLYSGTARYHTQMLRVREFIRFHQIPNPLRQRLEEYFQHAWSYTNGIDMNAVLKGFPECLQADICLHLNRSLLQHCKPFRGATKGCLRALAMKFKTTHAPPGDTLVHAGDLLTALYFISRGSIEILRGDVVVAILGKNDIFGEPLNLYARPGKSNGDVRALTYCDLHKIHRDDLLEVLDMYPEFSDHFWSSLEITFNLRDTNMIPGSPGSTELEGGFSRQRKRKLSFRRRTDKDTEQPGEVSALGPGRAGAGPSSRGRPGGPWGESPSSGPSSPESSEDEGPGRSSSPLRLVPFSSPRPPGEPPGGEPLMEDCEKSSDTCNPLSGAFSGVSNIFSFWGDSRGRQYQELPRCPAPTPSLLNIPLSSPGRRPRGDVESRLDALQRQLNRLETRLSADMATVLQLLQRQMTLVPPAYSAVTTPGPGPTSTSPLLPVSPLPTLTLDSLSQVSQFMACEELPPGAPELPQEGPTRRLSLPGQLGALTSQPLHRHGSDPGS

| Structure (SMILES) | hERG current change (%, negative = inhibition) at 10uM [%] |
| --- | --- |
| CC(C)OC(=O)NCCOC(=O)Nc1ccccc1Cl | 21.6 |
| Cc1cc(-c2nnc3n2N=C(c2ccc(-c4ccccc4)cc2)CS3)n[nH]1 | -15.7 |
| CCC(C)NC(=O)CSc1nc2c(sc3ccccc32)c(=O)n1CCCN1CCOCC1 (centres unmarked) | -53.4 |
| CN1CCN(c2ccc(NC(=O)c3ccc(C#N)cc3F)cc2Cl)CC1 | -53.7 |
| Cc1ccccc1NC(=O)c1ccccc1NC(=O)c1ccccc1F | 11.3 |
| COCCCn1c(C(=O)NCCN2CCOCC2)cc2c(=O)n3cccc(C)c3nc21 | -9.21 |
| C/C=C/c1ccc(OCCCCN(C)Cc2ccccc2)c(OC)c1.O=C(O)C(=O)O | -79.4 |
| COc1cccc(Nc2nnc(Cc3cccnc3)c3ccccc23)c1 | -75.8 |
| COc1ccc(NC(=O)CCNS(=O)(=O)c2ccc3c(c2)c(=O)n(C)c(=O)n3C)cc1 | -2.03 |
| CN1CCN(CC(=O)Nc2c(C#N)cnn2-c2ccccc2)CC1 | 12.1 |
| Cc1cccc2cc(CN(Cc3cccnc3)C(=O)c3ccccc3F)c(Cl)nc12 | -49.6 |
| COc1ccccc1C(=O)N1CCN(Cc2nc(CC3CC3)no2)CC1 | 9.93 |
| COC(=O)c1cc(S(=O)(=O)NCC2CCN(Cc3ccc(C)cc3)CC2)c[nH]1 | -73.8 |
| Cc1ccc(Sc2ccc(NC(=O)CCl)cc2)c(C)c1 | 12.5 |
| CC1CCN(C(=O)COc2cccc3c2CCN(Cc2ccccc2)C3=O)CC1 | -36 |
| CCOc1ncccc1C(=O)Nc1cccc(S(=O)(=O)N2CCCCC2)c1 | -7.03 |
| COc1ccc(/C=C/C(=O)N(Cc2cccs2)C2CCS(=O)(=O)C2)cc1 (centres unmarked) | -48.6 |
| CC(=O)N1c2ccc(S(=O)(=O)N3CCCC(C(=O)N4CCCCC4)C3)cc2CC1C (centres unmarked) | 19.2 |
| O=C(N/N=C/c1ccc(COc2ccc(Br)cc2)o1)c1ccco1 | 2.73 |
| CCC/C(=N\NC(=O)c1ccc(CSc2nncn2C)cc1)c1ccccc1 | -8.28 |
| O=C(c1ccc(Cn2c(=O)[nH]c3ccccc3c2=O)cc1)N1CCN(c2ccccn2)CC1 | 0.196 |
| Cc1cc(C)nc(S/C=C/C(=O)c2ccccc2F)n1 | 5.02 |
| COc1ccc(C(=O)OCCN2C(=O)c3ccccc3C2=O)cc1 | -5.4 |
